Results on seven compounds are retold here after PubChem BioAssay (NCI).

Among the test systems are NCI-H23 lung; NCI-H226 lung; NCI-H322M lung; HOP-62 NSCLC; NCI-H460 lung; HOP-92 NSCLC; NCI-H522 lung; A549/ATCC NSCLC; 786-0 renal; COLO 205 colon; DU-145 prostate; K-562 leukemia; MALME-3M melanoma; MDA-MB-231 breast; RXF 393 renal; SF-268 CNS; SF-295 CNS; SF-539 CNS; UACC-257 melanoma; M14 melanoma.
Common to all, as to test: NCI-60 one-dose screen, 48 h (100 = growth as untreated, 0 = no growth, -100 = all killed)
Holding throughout (conditions): 10 µM unless noted

Compounds without any hit were thinned out: in the full panel of roughly 83,000, 20% have a hit.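 In brief: 96-well plates, 48 h treatment, single concentration, percent growth endpoint.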 Values without a mark were called inactive. The source made the active and inactive calls. How the source made its calls: active means growth percent below 10; inactive means the rest.

`N#C/C(=C\c1ccc(Br)cc1)n1nnc2cccc(F)c21`: the growth with NCI-H23 lung was 23.8%; in the test on NCI-H226 lung it was 41.9%; in the test with NCI-H322M lung, 32.3%; in the test with HOP-62 NSCLC, 40%; with NCI-H460 lung it was -47% (active); in the test on HOP-92 NSCLC, -23.7% (active). Besides, the growth in the test with NCI-H522 lung is 18.4%; in the test with A549/ATCC NSCLC, 20.9%; in the test on 786-0 renal it was 11.2%; in the test on COLO 205 colon, -12.5% (active); in the test with DU-145 prostate, 0.426% (active); in the test on K-562 leukemia, 12.7%. The growth in the test with MALME-3M melanoma was 37.7%; in the test on MDA-MB-231 breast it was -1.07% (active); with RXF 393 renal it was -23.6% (active); in the test with SF-268 CNS it was 24.4%; in the test on SF-295 CNS it was 55.4%; in the test with SF-539 CNS, 1.06% (active). For the same compound, the growth was 37.3% with UACC-257 melanoma and 10.9% with M14 melanoma.

As to `COc1ccc(/C=C\c2nc3ccccc3s2)cc1OP(=O)(O)O`, the growth was 43.4% in the test on NCI-H23 lung; 66.3% with NCI-H226 lung; 59.8% in the test on NCI-H322M lung; 49.3% in the test on HOP-62 NSCLC; 20.7% in the test on NCI-H460 lung; 90.2% in the test with HOP-92 NSCLC. In addition, the growth is 12.5% in the test with NCI-H522 lung; 42.3% in the test with A549/ATCC NSCLC; 64.7% in the test with 786-0 renal; 112% in the test with COLO 205 colon; 29.1% with DU-145 prostate; 10.4% in the test with K-562 leukemia. Moreover, the growth with MALME-3M melanoma is 71.3%; with MDA-MB-231 breast it was 49.2%; in the test on RXF 393 renal, 2.73% (active); in the test with SF-268 CNS it was 60.2%; in the test with SF-295 CNS it was 40.8%; in the test with SF-539 CNS, -10.2% (active). Besides, the growth was 83.1% with UACC-257 melanoma and 25.5% with M14 melanoma.

In the case of `Cc1ccc(-c2csc(/N=C3\C(=O)Nc4ccccc43)n2)cc1`, the growth is 23.5% with NCI-H23 lung; 62.1% with NCI-H226 lung; 47.1% in the test with NCI-H322M lung; 25.3% with HOP-62 NSCLC; 8.52% (active) with NCI-H460 lung; -16.1% (active) in the test with HOP-92 NSCLC. Besides, the growth with NCI-H522 lung is -57.6% (active); in the test on A549/ATCC NSCLC it was 23%; with 786-0 renal it was 14.7%; in the test with COLO 205 colon, -15.6% (active); in the test with DU-145 prostate it was 42.2%; in the test on K-562 leukemia, 1.43% (active). Further, the growth in the test with MALME-3M melanoma was -3.69% (active); in the test on MDA-MB-231 breast, 11.2%; in the test on RXF 393 renal it was -4.86% (active); with SF-268 CNS, 33%; in the test with SF-295 CNS, 13.9%; with SF-539 CNS, 20.3%. Further, the growth in the test with UACC-257 melanoma was 11.9%; with M14 melanoma it was 13.4%.

As for `COc1ccc2nc(N=Nc3c(O)ccc4ccccc34)sc2c1`, the growth was 31.6% in the test with NCI-H23 lung; 55% in the test with NCI-H226 lung; 43.8% with NCI-H322M lung; 30.2% in the test with HOP-62 NSCLC; 6.32% (active) with NCI-H460 lung; 60.9% with HOP-92 NSCLC. The growth was 61.2% in the test with NCI-H522 lung; 24.6% in the test with A549/ATCC NSCLC; 14.7% in the test on 786-0 renal; 33.1% in the test with COLO 205 colon; 37.1% in the test with DU-145 prostate; 19.1% in the test on K-562 leukemia. For the same compound, the growth was 57.5% in the test on MALME-3M melanoma; 45.2% in the test on MDA-MB-231 breast; 52.4% with RXF 393 renal; 33.4% with SF-268 CNS; 16.5% in the test with SF-295 CNS; 22.9% with SF-539 CNS. The values for the growth with UACC-257 melanoma and in the test with M14 melanoma were 36.9% and 1.92% (active), respectively.

As to `O=C(CCN1CCCC1)Nc1ccc2c(Nc3ccccc3)c3ccccc3nc2c1`, the growth was 22.1% with NCI-H23 lung; 41.9% with NCI-H226 lung; 7.35% (active) in the test with NCI-H322M lung; 12.1% in the test with HOP-62 NSCLC; -60.7% (active) with NCI-H460 lung; 14.3% in the test with HOP-92 NSCLC. For the same compound, the growth with NCI-H522 lung was -33.7% (active); in the test with A549/ATCC NSCLC, 10.1%; in the test with 786-0 renal, 10.1%; with COLO 205 colon it was -37.4% (active); in the test with DU-145 prostate, -28.5% (active); with K-562 leukemia, 0.263% (active). The growth in the test with MALME-3M melanoma is -85.1% (active); in the test with MDA-MB-231 breast it was 3.81% (active); in the test with RXF 393 renal, 8.26% (active); in the test with SF-268 CNS, 26.1%; in the test on SF-295 CNS, 33.4%; in the test with SF-539 CNS it was -62.5% (active). Also, the growth in the test on UACC-257 melanoma is -39.5% (active); in the test with M14 melanoma it was -77.4% (active).

Regarding `COc1cc2nc(-c3ccc(C(F)(F)F)cc3)cc(OCCCN3CCCCC3)c2cc1OC`, the growth was 57.9% in the test on NCI-H23 lung; -11.8% (active) in the test on NCI-H226 lung; 62.3% in the test on NCI-H322M lung; 57.6% with HOP-62 NSCLC; 17.7% in the test on NCI-H460 lung; 27.9% in the test on HOP-92 NSCLC. In addition, the growth is 33.6% with NCI-H522 lung; 44.4% in the test on A549/ATCC NSCLC; 48.4% in the test on 786-0 renal; 11.6% with COLO 205 colon; 45.3% in the test on DU-145 prostate; 12.8% in the test with K-562 leukemia. The growth was 39.9% with MALME-3M melanoma; 27.7% in the test with MDA-MB-231 breast; 26.9% in the test on RXF 393 renal; 50.6% in the test with SF-268 CNS; -46.8% (active) with SF-295 CNS; 46.1% in the test on SF-539 CNS. The growth was 10.1% in the test with UACC-257 melanoma and -19.2% (active) in the test with M14 melanoma.

`Cc1[nH]c(C(=O)Nc2ccccc2OCc2cccc(C(=O)NCCN)c2)c(Cl)c1Cl`: the growth was 78% in the test on NCI-H23 lung; 87.8% in the test with NCI-H226 lung; 81.9% with NCI-H322M lung; 69.2% with HOP-62 NSCLC; 51.8% in the test on NCI-H460 lung; 84.6% with HOP-92 NSCLC. The growth in the test with NCI-H522 lung is 80.9%; with A549/ATCC NSCLC, 63.8%; in the test with 786-0 renal it was 33.9%; in the test with COLO 205 colon, 68.7%; in the test on DU-145 prostate it was 100%; in the test on K-562 leukemia, -47.5% (active). Besides, the growth with MALME-3M melanoma is 58.4%; in the test with MDA-MB-231 breast, 76.8%; in the test with RXF 393 renal it was 65.2%; in the test on SF-268 CNS, 67.9%; in the test with SF-295 CNS, 87.8%; with SF-539 CNS, 84.9%. Further, the growth with UACC-257 melanoma is 104%; in the test with M14 melanoma it was 87.8%.
